Screens from PubChem BioAssay.
The list is not random: actives were taken first. Their share in the collection is about 7.4%.
ELG1 genotox: induces genotoxicity in HEK293T cells with luciferase-tagged ELG1. HEK293T ELG1-luciferase reporter, luminescence, 16 h. AID 504466. 330,000 tested, 1.3% active. Potency, µM (series often up to 46 µM), inactives show top-dose activity change, positive = activation, actives largely listed as activators; also: % of control where 0% means no effect; nearly all actives have a fitted effect of over 60% in size
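Step 1: seed 2,000 HEK293T ELG1-luciferase cells per well. Step 2: add compound or DMSO, incubate 16 hr at 37 °C. Step 3: ONE-Glo, 30 min at room temperature, read luminescence.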
NPC1 promoter act: activates the NPC1 promoter | Huh7 NPC1 promoter luciferase reporter, 24 h | Potency, µM (doses to about 9.22 µM), for inactives: at the highest dose activation, actives largely listed as activators | 320,000 tested, 2.4% active; also: % of control where 0% means no effect; nearly all actives have a fitted effect of over 60% in size
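In 1536-well qHTS, Huh7 cells harboring an NPC1 promoter–luciferase construct received compound for 24 h; activation was quantified by luminescence following luciferase reagent addition.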
Rab9 prom act: Rab9 promoter activation; 320,000 tested, 2.8% active; Potency, µM (titrated, usually from 9.22 µM), for the others: top-dose activation, negative = inhibition, most hits filed as activators; AID 485297; Huh7 Rab9 promoter-luciferase reporter, luminescence, 24 h; also: % of control where 0% means no effect; nearly all actives have a fitted effect of over 60% in size
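Huh7 cells stably carrying Rab9 promoter–luciferase reporter, plated 1500 cells/well, compound added after 2 h and incubated 24 h at 37 °C; luciferase luminescence then read after 10 min with detection reagent.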
FLuc counter: counter-screen for miR-21 project: firefly luciferase inhibitors or activators. P08659. 360,000 tested, 6.9% active. purified FLuc, Km substrates, luminescence inhibition. Potency, µM (doses to about 57.5 µM), for inactives: at the highest dose activity change, negative = inhibition, usual class: inhibitors;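 also: plate controls were vehicle for no effect and reference inhibitor for full effect; nearly all actives have a fitted effect of over 55% in size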
Target sequence (P08659 whole entry, looked up): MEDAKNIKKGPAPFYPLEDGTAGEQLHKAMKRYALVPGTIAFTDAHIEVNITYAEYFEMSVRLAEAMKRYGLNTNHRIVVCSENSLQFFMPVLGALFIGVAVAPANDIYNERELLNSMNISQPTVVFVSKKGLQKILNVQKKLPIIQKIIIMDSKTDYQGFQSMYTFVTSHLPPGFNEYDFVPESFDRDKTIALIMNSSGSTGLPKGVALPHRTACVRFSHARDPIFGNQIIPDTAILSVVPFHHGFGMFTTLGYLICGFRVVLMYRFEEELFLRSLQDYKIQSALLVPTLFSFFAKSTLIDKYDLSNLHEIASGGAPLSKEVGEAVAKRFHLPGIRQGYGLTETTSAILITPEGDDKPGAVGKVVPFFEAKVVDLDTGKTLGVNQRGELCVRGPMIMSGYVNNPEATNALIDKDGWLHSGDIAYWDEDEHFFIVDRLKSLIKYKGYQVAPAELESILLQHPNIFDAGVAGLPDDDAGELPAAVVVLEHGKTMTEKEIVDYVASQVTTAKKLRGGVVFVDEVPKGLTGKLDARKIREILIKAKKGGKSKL
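Purified P. pyralis luciferase (10nM final) with 10uM D-luciferin and 10uM ATP (Km levels) in 50mM Tris acetate pH 7.5, 10mM Mg acetate, 0.01% Tween-20, 0.05% BSA; qHTS 6-point titration, ~60 µM downward; luminescence read.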
SMN2 splice enh: enhancers of SMN2 splice variant expression; HEK293 SMN2-luciferase splicing reporter, luminescence, 30-36 h; Potency, µM (top dose mostly 46.1 µM), without a hit: at the highest dose activity change, positive = activation, actives largely listed as activators; 210,000 tested, 2.8% active; AID 1458; also: % of control where 0% means no effect; nearly all actives have a fitted effect of over 55% in size
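HEK293 cells carry an SMN2 minigene-luciferase reporter in which exon 7 inclusion puts luciferase in frame. Cells were seeded at 2000 cells/well, attached for 10-12 hours, then exposed to compounds for 30-36 hours at 37C before ONE-Glo luminescence.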
* marks the source's active call; other numbers are inactive results; ? = inconclusive; nt = no result shown; [ ] = another dose, or the depositor's remark. Calls follow the shape of the dose curve; as a rule, active = well fitted curve in the direction sought with a large enough effect; inconclusive = small, poorly fitted or top-dose-only effect, or another doubt; inactive = no such curve, though single readings can be large; an effect the other way counts as inactive or inconclusive. Potency is read from the fitted curve at half-maximal effect.

SMILES | ELG1 genotox | NPC1 promoter act | Rab9 prom act | FLuc counter | SMN2 splice enh
CCOC(=O)c1sc2nc(CC(=O)OC)nc(NCc3ccco3)c2c1C | -7% | 0% | -3% | -14% | 8%
Cc1ccc(-c2nc(N=Nc3ccc(O)cc3)n[nH]2)cc1 | 2% | 5% | -9% | 8.5µM* | 25µM*
CC(C)OC(=O)c1sc2nc(-c3ccccc3)ccc2c1N | ? | 0.32µM* | 0.45µM* | 0.3µM* | -31%
Cc1cccc(N2CC(C(=O)Nc3nnc(SCC(=O)NCC4CCCO4)s3)CC2=O)c1 (stereo unspecified) | 6% | 0% | 11% | 2% | nt
CCOc1cccc2cc(C(=O)NCc3ccc(F)cc3)c(=N)oc12 | ? | -3% | -2% | 15µM* | nt
CN(C)S(=O)(=O)c1cccc(NC(=S)N/N=C/c2ccc(O)c(O)c2O)c1 | -17% | -4% | -4% | 13µM* | nt
CC(=O)Nc1nonc1-c1nnc(SCC(=O)Nc2ccc(C)cc2C)n1C | nt | nt | nt | 0% | nt
COc1ccc(CCNC(=O)C(=O)c2c[nH]c3ccccc23)cc1 | nt | nt | nt | nt | -9%
Cc1cc(O)cc(O)c1C(=O)OC1(C)C(=O)C=C2C=C(/C=C/CO)OC=C2C1=O (stereo unspecified) | nt | nt | nt | nt | 10%
COc1ccc(Cn2ccc3nc(C)c(C(=O)NCc4cccc(OC)c4)cc3c2=O)cc1 | nt | nt | nt | -3% | nt
c1ccc(-c2nnc(-c3ccccc3)nn2)cc1 | ? | 3.2µM* | 1.3µM* | 0.38µM* | nt
COc1cccc(-c2nc(CCl)cs2)c1 | 1% | -5% | 6% | 27µM* | -8%
C/C(=N\NC(=O)c1ccc(O)cc1)c1cccc(NC(=O)c2ccccc2C)c1 | 7% | 0% | ? | 2.7µM* | nt
CNC(=O)/C(=C\c1cccc(Oc2ccccc2)c1)NC(=O)c1ccccc1 | 0% | -4% | -4% | 5% | -16%
C/C(=N\OC(=O)c1ccccc1)c1cc(-c2ccc(Cl)cc2)no1 | ? | 2.8µM* | 3.2µM* | -1% | ?
COc1cccc(-c2nn(-c3ccc(C)cc3)cc2C(=O)N(C)CC(=O)Nc2cccc(F)c2)c1 | -13% | -3% | -7% | 8.5µM* | nt
CCOc1ncccc1C(=O)OCC(=O)c1ccccc1Br | 4% | 1% | 0% | 13µM* | 17%
Oc1nc(Nc2ccc(Cl)cc2Cl)sc1/C=C1\C=Nc2ccccc21 | -3% | 1% | -6% | -10% | 3.2µM*
CCOc1cc(/C=N/Nc2ncnc(Cl)c2N)ccc1O | ? | 16% | 22% | 11µM* | 23%
CCCN(Cc1nnc(-c2cccs2)o1)C(=O)CN1C(=O)NC2(CCCCC2C)C1=O (stereo unspecified) | -3% | 0% | -4% | 0% | nt
COc1cc(OC)c(NC(=O)c2ccc3c(Cl)c4c(nc3c2)CCCC4)cc1Cl | nt | nt | nt | -1% | -4%
COc1ccc(C(=O)Nc2nnc(SCC(=O)NCC3CCCO3)s2)cc1OC (stereo unspecified) | 24% | 21% | 15% | 12µM* | nt
Nc1cc(-c2ccc(Br)cc2)nc2cc(-c3ccccc3)nn12 | -17% | -1% | -2% | ? | -25%
Cc1ccc(-c2nn(-c3ccccc3)cc2/C=N/n2c(-c3ccncc3)n[nH]c2=S)cc1 | 18% | -9% | -4% | -1% | nt
O=C(/C=C/c1ccccc1)c1ccc(NC2=NCCCS2)cc1 | ? | ? | ? | 4.3µM* | 20%
SMILES | ELG1 genotox | NPC1 promoter act | Rab9 prom act | FLuc counter | SMN2 splice enh
Oc1c(C=C2N=c3ccccc3=N2)sc(=S)n1-c1ccccc1 | 0% | -5% | -3% | -8% | -24%
Cc1cc(Cl)ccc1OCC(=O)N1CCCCC1 | 21µM* | ? | 28% | 17µM* | ?
Cc1ccc2nc3c(cc(C#N)c(=O)n3-c3nnc(SCc4ccccc4Cl)s3)c(=O)n2c1 | nt | nt | nt | 2% | 4%
CN(C)S(=O)(=O)c1ccc(-c2ccccc2)cc1 | -2% | 3% | 8% | -15% | -10%
NS(=O)(=O)C#Cc1ccccc1 | nt | -37%[46.1 µM] | -41%[46.1 µM] | nt | nt
Cc1ccc(-c2ccc(/C=N\NC(=O)c3cc4c(ccc5ccccc54)o3)o2)cc1[N+](=O)[O-] | 7% | 1% | -1% | -5% | -17%
O=C(Cn1ncc2c3ccccc3n(Cc3cccc(Cl)c3)c2c1=O)NCCC1=CCCCC1 | nt | nt | nt | 6% | -1%
COCCn1c(C)cc(C(=O)COC(=O)c2cncc(Br)c2)c1C | ? | ? | ? | 7.6µM* | -6%
Cc1cc2oc(C(=O)Nc3nc(-c4ccccc4)ns3)c(C)c2cc1Cl | nt | nt | nt | ? | 24%
Cc1csc(NC(=O)CSc2nnc(-c3ccccc3)o2)n1 | 5µM* | 3.2µM* | 2µM* | -4% | 11µM*
